Assay outcomes from PubChem BioAssay.
Hits are enriched below; roughly 31% of the tested compounds scored in any of these assays.
CYP2C19 act – human CYP2C19 activators, primary screen, biochemical, luminescence | Cytochrome P450 2C19 (Homo sapiens), P33261 | activation factor at 5 µM | recombinant CYP2C19, luciferin-H EGE luminescence; stronger effect = higher value; 0 = fully inhibited enzyme, 1 = untreated enzyme | 96,000 tested, under 10 active;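 active = activation factor of at least 2 at 5 µM in the primary screen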;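 also: 0 = wells with 2.5 mM tranylcypromine and 1 = vehicle-only wells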
PLAP activator – PLAP enzyme activators, biochemical, luminescence, HTS | purified PLAP enzyme, luminescent substrate read-out; stronger effect = higher value | Alkaline phosphatase, placental type (Homo sapiens), P05187 | AID 696, 2007 | activation fold at 20 µM | hit rate 1.2% among 96,000; in the data active = activation fold above about 2
Target sequence (P05187 whole entry, looked up): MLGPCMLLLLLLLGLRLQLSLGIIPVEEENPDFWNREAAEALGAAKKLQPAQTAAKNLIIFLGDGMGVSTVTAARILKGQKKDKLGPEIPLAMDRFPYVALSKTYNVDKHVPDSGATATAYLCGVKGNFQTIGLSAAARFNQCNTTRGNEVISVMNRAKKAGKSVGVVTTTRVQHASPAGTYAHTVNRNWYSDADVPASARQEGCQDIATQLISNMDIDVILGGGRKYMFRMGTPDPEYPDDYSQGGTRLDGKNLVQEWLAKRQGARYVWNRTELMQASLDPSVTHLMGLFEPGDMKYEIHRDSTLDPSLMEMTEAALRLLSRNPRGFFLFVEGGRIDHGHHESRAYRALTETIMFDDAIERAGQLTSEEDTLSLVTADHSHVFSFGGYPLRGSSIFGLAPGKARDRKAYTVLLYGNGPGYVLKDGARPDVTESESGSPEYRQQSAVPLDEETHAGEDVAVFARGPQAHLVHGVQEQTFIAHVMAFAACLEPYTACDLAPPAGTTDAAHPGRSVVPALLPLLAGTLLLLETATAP
CYP2C9 act – human CYP2C9 activators, primary screen, biochemical, luminescence. AID 1024, 2008. hit rate 1.4% among 96,000. recombinant CYP2C9, luciferin-H conversion; stronger effect = higher value; factor 1 = untreated enzyme, 0 = blocked. Cytochrome P450 2C9 (Homo sapiens), P11712. activation factor at 5 µM;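 active = activation factor of 2 or more for CYP2C9 at a 5 µM dose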;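 also: 0 = sulfaphenazole-blocked wells and 1 = vehicle-only wells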
CYP2C19 inhib – blockers of cytochrome P450 2C19 activity – biochemical, luminescence, ADME assay, primary screen; inhibition, % at 5 µM; P33261; hit rate 21% among 96,000; CYP2C19 Supersomes, luciferin-H EGE luminescence, 30 min;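 active = CYP2C19 inhibition above a set limit at 5 µM in the primary screen, cut at about 50% in these data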;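 also: plate controls were negative control wells for no effect and 2.5 mM tranylcypromine positive control for full effect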
CYP2C9 inhib – blockers of cytochrome P450 2C9 activity – biochemical, luminescence, ADME assay, primary screen; P11712; CYP2C9 Supersomes, luciferin-H conversion; inhibition, % at 5 µM; hit rate 20% among 96,000; AID 777, 2007;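 active = blocking of liver enzyme CYP2C9 beyond about 50% at 5 µM, limit read from the data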
* hit, by the source's call.

SMILES | CYP2C19 act | PLAP activator | CYP2C9 act | CYP2C19 inhib | CYP2C9 inhib
O=C(NCCN1CCN(c2ccccc2F)CC1)C1c2ccccc2C(=O)N2CCc3ccccc3C12 (centres undefined) | 0.8 | 1.7 | 0.8 | 17 | 22
O=C(Nc1ccc2nsnc2c1)c1cccs1 | 0.4 | 0.9 | 0.8 | 55* | 22
COc1cccc(C(C(=O)NC2CCCCC2)N(C(=O)Cc2cccs2)c2ccc(-n3cnnn3)c(OC)c2)c1 (centres undefined) | 0.3 | 1.3 | 0.7 | 65* | 31
Cc1cc(=O)[nH]c(SCC(=O)Nc2ccc(Cl)cn2)n1 | 0.5 | 1 | 0.8 | 46 | 17
Cc1ccc(N(C(=O)CCC(=O)Nc2cc(C)on2)C(C(=O)NC2CCCC2)c2cccs2)cc1 (centres undefined) | 0.1 | 0.9 | 0.1 | 95* | 89*
Cn1c(=O)c2c(ncn2CCN(CCO)Cc2ccccc2)n(C)c1=O | 1.1 | 0.9 | 1.1 | -6 | -10
COc1ccccc1NC(=O)N(Cc1ccc2c(c1)OCO2)Cc1nc2ccccc2c(=O)[nH]1 | 1 | 1.2 | 1 | 3 | 0
CCOC(=O)c1sc(NC(C)=O)c(C(=O)OCC)c1C | 0.7 | 1.1 | 0.8 | 27 | 24
O=C(Cc1ccc(Cl)cc1)Nc1ccc(-c2nnc(-c3ccco3)o2)cc1 | 0.5 | 0.9 | 0.2 | 55* | 76*
CCOc1ccc(NS(=O)(=O)c2ccc(NC(=S)NC(=O)C(C)C)cc2)cc1 | 0.2 | 1.1 | 0 | 82* | 95*
CCc1ccc(NC(=O)CNC(=O)c2cn(-c3ccccc3OC)c(=O)c3ccccc23)cc1 | 0 | 2.2* | 0 | 98* | 99*
CCOC(=O)c1ccc(NC(=O)CSc2nnc(CNc3ccc(OC)cc3)n2C)cc1 | 0.7 | 1 | 0.7 | 27 | 27
CCOC(=O)C1=C(C)NC(=O)NC1c1ccc(N(C)C)cc1 (centres undefined) | 1 | 1.1 | 1.1 | -4 | -11
CNS(=O)(=O)c1cccc2cccnc12 | 1 | 0.9 | 1.4 | 2 | -42
Fc1ccc(-c2[nH]ncc2-c2nnnn2-c2ccccc2)c(F)c1 | 0.1 | 1.5 | 0.5 | 91* | 51*
CC(=O)c1cccc(-n2nnnc2SCC(=O)Nc2cccc(NC(=O)c3ccco3)c2)c1 | 0.2 | 1.5 | 0.4 | 82* | 55*
Nc1ccc(Sc2cc(Cl)nc(N)n2)cc1 | 0.5 | 1.4 | 0.3 | 53* | 74*
COc1cccc(C(=O)N(Cc2ccc3c(c2)OCO3)Cc2nc3ccccc3c(=O)[nH]2)c1 | 0.3 | 1.5 | 0.2 | 74* | 81*
COc1ccc(CN(C)c2ncnc(N)n2)cc1 | 0.2 | 0.9 | 0.9 | 78* | 11
CCOc1cc(N(CC)CC)ccc1/C=C(/C#N)c1nc2ccccc2[nH]1 | 0.4 | 0.6 | 0.2 | 56* | 77*
CC(C)(C)N(NC(=O)Nc1ccc(Cl)cc1)C(=O)c1ccccc1 | 0.8 | 1.2 | 0.7 | 22 | 30
O=C(Cc1c[nH]c2ccccc12)N1CCc2ccccc21 | 0.1 | 1.3 | 0.2 | 92* | 77*
CCCc1nc(SCc2ccccc2Cl)n[nH]1 | 0.7 | 2.2* | 1.1 | 31 | -12
N#Cc1nc(COc2ccc(F)cc2)oc1NCCN1CCOCC1 | 0.8 | 1.3 | 0.8 | 21 | 18
O=C(Nc1cccc(F)c1)c1cccnc1N1CCOCC1 | 0.6 | 1 | 0.9 | 36 | 11
SMILES | CYP2C19 act | PLAP activator | CYP2C9 act | CYP2C19 inhib | CYP2C9 inhib
FC(F)(F)Oc1ccc(Nc2nc3ccccc3o2)cc1 | 1 | 0.9 | 0.2 | 4 | 76*
CSc1nc(-c2ccccc2)nc(N2CCN(C)CC2)c1C(C)=O | 0.4 | 1.5 | 0.5 | 56* | 53*
Cn1c(SCC(=O)N2CCc3ccccc32)nnc1C1CC1 | 0.2 | 0.9 | 0.9 | 76* | 8
O=C(Nc1ccc(S(=O)(=O)N2CCOCC2)cc1)C1COc2ccccc2O1 (centres undefined) | 1 | 0.9 | 0.8 | 3 | 16
CC(=O)Nc1ccc(C(=O)n2cnc3cc(C)c(C)cc32)cc1 | 0.6 | 0.9 | 0.6 | 38 | 45
CCCNC(=O)CS(=O)Cc1nc(-c2ccccc2C)oc1C (centres undefined) | 0.9 | 1.1 | 1 | 8 | 0
